Measured values reported in PubChem BioAssay (NCI).
About 83,000 compounds went through this panel and 20% of them were active in at least one assay; those are over-represented in the sample as a whole.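 96-well plates, one dose, 48 hours. Percent growth reported; active if below 10.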 Values without a mark were called inactive. Active and inactive are the calls of the source.

Legend:
Assay in all cases: NCI-60 one-dose screen, 48 h (100 = growth as untreated, 0 = no growth, -100 = all killed)
Conditions in all cases: 10 µM unless noted
RPMI-8226 leukemia = tested on: RPMI-8226 leukemia
OVCAR-8 ovarian = tested on: OVCAR-8 ovarian
OVCAR-5 ovarian = tested on: OVCAR-5 ovarian
OVCAR-4 ovarian = tested on: OVCAR-4 ovarian
SK-OV-3 ovarian = tested on: SK-OV-3 ovarian
IGROV1 ovarian = tested on: IGROV1 ovarian
OVCAR-3 ovarian = tested on: OVCAR-3 ovarian
HS 578T breast = tested on: HS 578T breast
NCI/ADR-RES ovarian = tested on: NCI/ADR-RES ovarian

SMILES | growth (RPMI-8226 leukemia) | growth (OVCAR-8 ovarian) [%] | growth (OVCAR-5 ovarian) [%] | growth (OVCAR-4 ovarian) | growth (SK-OV-3 ovarian) [%] | growth (IGROV1 ovarian) | growth (OVCAR-3 ovarian) | growth (HS 578T breast) [%] | growth (NCI/ADR-RES ovarian) [%]
CSc1nc(Nc2cccc(NC(=O)CCl)c2)c(C#N)c(-c2cccc([N+](=O)[O-])c2)n1 | -14.1% (active) | 37 | 78.7 | 28.7% | 95.5 | 0.383% (active) | 6.67% (active) | 52 | 56.7
COc1ccc(/C=N/C2=C(C#N)C(c3ccc(N(C)C)cc3)c3ccc4ccccc4c3O2)cc1 (stereo unspecified) | 63% | 85.8 | 88 | 86.8% | 73.7 | 39.5% | 38.2% | 58.6 | 46.7
N#C/C(=C\c1ccc(-c2cc(C(F)(F)F)ccc2Cl)o1)c1nc(-c2ccco2)cs1 | 101% | 103 | 98.9 | 85.1% | 100 | 104% | 113% | 103 | 106
CCC(=O)c1ccc(Cl)s1 | 104% | 101 | 105 | 109% | 114 | 118% | 112% | 103 | 104
O=S(=O)(Nc1ccc(I)cc1F)c1ccc(-c2cnc(C3CC3)o2)cc1 | 71.1% | 70 | 88.2 | 60.5% | 71.5 | 45.4% | 16.1% | 35.2 | 28
C=CC(=O)Nc1cccc(-c2nc(SC)nc(NCCc3ccc(OC)c(OC)c3)c2C#N)c1 | 9.33% (active) | 30.7 | 91.7 | 19.4% | 89.3 | 65.7% | 53.6% | 71.1 | 23.7
CC1=NN(c2nc(-c3ccc(Cl)cc3)c(C#N)c(N3CCOCC3)n2)C(=O)C1 | 57.1% | 99.3 | 97.3 | 51.5% | 86.6 | 81% | 50.2% | 54.6 | 96.1
O=C(/C=C/c1cccc(Cl)c1)c1ccc(O)c(CN2CCN(c3cc4c(cc3F)c(=O)c(C(=O)O)cn4C3CC3)CC2)c1 | 4.11% (active) | 20.6 | 52.6 | 79.5% | 79.8 | 48% | 40.8% | 41.3 | 60.5
O=C(N=Nc1c(O)[nH]c2ccc(Br)cc12)c1cc(-c2ccccc2)on1 | 105% | 104 | 98.9 | 94.9% | 111 | 101% | 115% | 99.1 | 103
C=CC(=O)Nc1cccc(-c2nc(SC)nc(Nc3cccc(OC)c3)c2C#N)c1 | 40% | 42 | 103 | 62.5% | 73.5 | 65.9% | 52.1% | 49.3 | 49.2
COc1ccc(-c2nc3ccc(-c4nc5ccc(N6CCN(c7ccncc7)CC6)cc5[nH]4)cc3[nH]2)cc1OC | 53.5% | 34.6 | 87.2 | 26.5% | 73.6 | 65.2% | 4.61% (active) | 44.1 | 96.9
CC(C)(C)c1cc(/C=N\NC(=O)/C=C/C=C/c2ccc3c(c2)OCO3)c(O)c(C(C)(C)C)c1 | 80.6% | 75.3 | 89.3 | 34.8% | 100 | 70.3% | 75.6% | 13.6 | 66.1
COc1ccc(CCNc2nc(SC)nc(-c3cccc([N+](=O)[O-])c3)c2C#N)cc1OC | 82.6% | 61.6 | 87.5 | 5.9% (active) | 72.7 | 95.4% | 102% | 68.3 | 68.4
COc1cccc(-c2nn(C(C)(C)C)cc2-c2ccnc(NCCCNS(=O)(=O)c3cccc4ccccc34)c2)c1 | 103% | 103 | 104 | 101% | 110 | 110% | 108% | 101 | 101
